The sample as a whole holds a higher share of hits than the screen did.
Lassa entry inh – Lassa virus entry inhibition; hit rate 1.2% among 300,000; Potency, µM (titrated, usually from 37.9 µM), for inactives: at the top dose activity change, negative = inhibition, hits mostly inhibitors; Lassa virus pseudotype entry inhibition, cell reporter; AID 540256; calls by dose curve; tested in HEK293 cells; note: potency is the fitted concentration of half-maximal effect; % is set by controls: 0 for no effect and ±100 for the full control effect; nearly all actives have a fitted effect of over 50% in size
Vaccinia Venus – vaccinia inhibition (Venus reporter). Vaccinia virus Venus reporter expression, fluorescence. Potency, µM (titrated, usually from 36.5 µM), without a hit: at the highest dose activity change, negative = inhibition, usual class: inhibitors. hit rate 0.46% among 330,000; calls by dose curve; tested in A549 cells; note: potency is the fitted concentration of half-maximal effect; % is set by controls: 0 for no effect and ±100 for the full control effect; nearly all actives have a fitted effect of over 30% in size
Cycloheximide cs – counter-screen for Shiga toxin inhibitors: cycloheximide protein synthesis inhibition; cell reporter, cycloheximide protein synthesis inhibition counterscreen; max response, %; hit rate 12% among 300,000; AID 2314; in the data active = max response mostly above about 13%, no sharp cut-off; inactive = mostly below about 14%; note: read at 38.3 µM for the half of the compounds with a filed dose; 0% is about no effect
Shiga toxin inh – blocks Shiga toxin action in Vero cells; Vero cells, Shiga toxin protein synthesis inhibition reporter; inhibition, % at 38.7 µM; hit rate 9.2% among 290,000; AID 2315; in the data active = inhibition mostly above about 28%, no sharp cut-off; inactive = mostly below about 43%; note: 0% is about no effect
MARV entry inh – blocks Marburg virus binding to or entry into cells; hit rate 1.8% among 300,000; Marburg virus pseudotyped entry inhibition, cell reporter; Potency, µM (doses to about 37.8 µM), without a hit: top-dose activity change, negative = inhibition, usual class: inhibitors; calls by dose curve; tested in HEK293 cells; note: potency is the fitted concentration of half-maximal effect; % is set by controls: 0 for no effect and ±100 for the full control effect
Vaccinia mCherry – inhibitors of vaccinia virus infection (mCherry reporter signal); Vaccinia virus mCherry reporter infection, fluorescence; Potency, µM (titrated, usually from 36.5 µM), for inactives: at the highest dose activity change, negative = inhibition, most hits filed as inhibitors; hit rate 0.63% among 310,000; calls by dose curve; tested in A549 cells; note: potency is the fitted concentration of half-maximal effect; % is set by controls: 0 for no effect and ±100 for the full control effect; nearly all actives have a fitted effect of over 35% in size
The depositor's hits bear a star; [ ] = dose if it differs, or a comment.

For O=C(Nc1ccccc1)Nc1cccc(Cl)c1 the results were Lassa entry inh 1%, Cycloheximide cs 56*, Shiga toxin inh 107* and MARV entry inh -6%.
For COc1ccc2c(c1)[C@@H](NC(=O)C(F)(F)F)C1CCCCC21c1ccccc1 (stereo partly drawn) the results were MARV entry inh -4%[14.2 µM].
`CCCC(=O)c1ccc(N2CCCC2)c(F)c1` gave Lassa entry inh inconclusive, Vaccinia Venus -4%, Cycloheximide cs 37*, Shiga toxin inh 76*, MARV entry inh 5% and Vaccinia mCherry -14%.
Cc1ccccc1-c1nc(Cc2ccc(Cl)cc2)no1 was read as Lassa entry inh 25%, Cycloheximide cs 25*, Shiga toxin inh 42 and MARV entry inh 22%.
`C=CC[C@@H]1C=C[C@@H](Oc2ccc(OC)cc2)[C@@H](COC(=O)c2ccc(Br)cc2)O1` gave MARV entry inh -4%[14.2 µM].
For CN(C)CCn1c(N)nc2ccccc21 the results were Lassa entry inh 3%[46.1 µM], Vaccinia Venus -13%, Cycloheximide cs 6, Shiga toxin inh -6, MARV entry inh inconclusive and Vaccinia mCherry inconclusive.
Screening COc1ccccc1C(=O)NCC(=O)Nc1ccc2c(c1)OCO2 returned Lassa entry inh -12%, Vaccinia Venus -6%, MARV entry inh 16% and Vaccinia mCherry inactive.
For CCOc1cc2c(c3c1C(c1ccccc1)N(S(=O)(=O)c1ccc(C)cc1)C3)C(=O)C=CC2=O (stereo not drawn) the results were Vaccinia Venus inconclusive and Vaccinia mCherry -24%.
For C/C(CCC12CC3CC(CC(C3)C1)C2)=N\NC(N)=S the results were Lassa entry inh inconclusive, Vaccinia Venus inconclusive, Cycloheximide cs -2, Shiga toxin inh -8, MARV entry inh -25% and Vaccinia mCherry 11µM*.
`COc1ccc(C(=O)/C=C/c2cn(CC(O)CN3CCc4ccccc43)c3ccccc23)cc1` (stereo not drawn) gave Lassa entry inh inconclusive, Vaccinia Venus 2%, MARV entry inh inconclusive and Vaccinia mCherry -9%.
For O=C(c1cc(-c2cccs2)on1)N1CCOCC1 the results were Lassa entry inh inconclusive, Cycloheximide cs 37*, Shiga toxin inh 104* and MARV entry inh 7%.
Screening CC(=O)c1ccccc1-c1ccc2c(c1)CC(CNC(=O)C[C@@H]1C[C@@H](C)NC(=S)N1)O2 (stereo partly drawn) returned Vaccinia Venus 1% and Vaccinia mCherry -11%.
Cc1ccc(-c2nc3ccccc3[nH]2)cc1NC(=O)c1sc2cc(Cl)ccc2c1Cl was read as Lassa entry inh 14%, Vaccinia Venus -4%, Cycloheximide cs 20*, Shiga toxin inh 54, MARV entry inh -19% and Vaccinia mCherry 49%.
`COc1c(C)cc(C(=O)C2CCCN(C3CCOCC3)C2)cc1C` (stereo not drawn) gave Lassa entry inh 15%[46.1 µM], Vaccinia Venus -13%, Cycloheximide cs 2, Shiga toxin inh -2, MARV entry inh -8%[46.1 µM] and Vaccinia mCherry inactive.
CCN(C(=O)c1cc2c(=O)oc3ccccc3c2s1)c1ccccc1F was read as Lassa entry inh 4%[46.1 µM], Vaccinia Venus -7% and Vaccinia mCherry -9%.
`Cc1ccc(CNC(=O)Nc2ccccc2)c(C)c1` gave Lassa entry inh -27%, Vaccinia Venus -4%, Cycloheximide cs 31*, Shiga toxin inh 64*, MARV entry inh inconclusive and Vaccinia mCherry inactive.
For CC(C)OC(=O)N(C)c1ccc(C(O)(C(F)(F)F)C(F)(F)F)cc1 the results were Lassa entry inh inconclusive, Vaccinia Venus -12%, Cycloheximide cs 20*, Shiga toxin inh 37, MARV entry inh 4% and Vaccinia mCherry -18%.
For CCOC(=O)c1ccc(N=Cc2nc(-c3ccccc3)oc2OC(C)=O)cc1 the results were Lassa entry inh -28%, Cycloheximide cs 10, Shiga toxin inh -4 and MARV entry inh inconclusive.
Screening COC(=O)Nc1nc2ccc(C(=O)c3ccccc3)cc2[nH]1 returned Vaccinia Venus -26% and Vaccinia mCherry -33%.
For O=[N+]([O-])c1ccc2nc(-c3ccccc3)oc2c1 the results were Vaccinia Venus -29%, Cycloheximide cs 26*, Shiga toxin inh 71* and Vaccinia mCherry -30%.
Screening Cc1noc(NS(=O)(=O)c2ccc(N/C=C\C(=O)c3ccccc3)cc2)c1C returned Lassa entry inh 3%, Vaccinia Venus 3%, Cycloheximide cs 46*, Shiga toxin inh 118*, MARV entry inh 15%[46.1 µM] and Vaccinia mCherry 9%.
CCOc1ccc(-n2nnnc2SCC(=O)c2ccccc2)cc1 was read as Lassa entry inh inconclusive, Vaccinia Venus -11%, Cycloheximide cs 1, Shiga toxin inh -14 and MARV entry inh -8%.
For O=C(Cc1cccs1)Nc1ccc(Cl)cc1 the results were Lassa entry inh 19%, Vaccinia Venus -13%, Cycloheximide cs 17*, Shiga toxin inh active, MARV entry inh 5% and Vaccinia mCherry -4%.
CCCSc1ccc2nc(NC(=O)OC)[nH]c2c1 was read as Lassa entry inh 2.1µM*, Vaccinia Venus inconclusive, Cycloheximide cs 35*, Shiga toxin inh 141*, MARV entry inh inconclusive and Vaccinia mCherry inconclusive.
CCOc1ccc2nc(N3CCCC(C(=O)NCCCN4CCOCC4)C3)sc2c1 (stereo not drawn) was read as Vaccinia Venus -14%, Cycloheximide cs 28*, Shiga toxin inh 58* and Vaccinia mCherry inactive.
`O=C(NCCN1CCCCC1)Nc1ccccc1Cl` gave Cycloheximide cs -1 and Shiga toxin inh 10.
`N#Cc1ccc2c(c1)C[C@]1(CCCCN3C(=O)c4ccccc4C3=O)OC3=C(C(=O)OC4(CCCCC4)C3)C2O1` gave Cycloheximide cs -1 and Shiga toxin inh inactive.
For O=S(=O)(CCN1CCSCC1)c1ccccc1 the results were Lassa entry inh -9%, Vaccinia Venus inconclusive, Cycloheximide cs -1, Shiga toxin inh -4, MARV entry inh 4% and Vaccinia mCherry 13µM*.
`COc1ccc(CC2NC[C@H](O)[C@H]2OC(C)=O)cc1` (stereo partly drawn) gave Vaccinia Venus 1µM* and Vaccinia mCherry 0.79µM*.
For COc1cc(/C=N/NC(=O)C23CC4CC(CC(C4)C2)C3)cc(Br)c1O the results were Lassa entry inh 4%, Vaccinia Venus -5%, Cycloheximide cs 4, Shiga toxin inh 26*, MARV entry inh inconclusive and Vaccinia mCherry -24%.
`CCOC(=O)c1ccccc1NC1c2ccccc2C(=O)N1c1ccc(C)cn1` (stereo not drawn) gave Lassa entry inh 5%, Vaccinia Venus -15%, Cycloheximide cs 21*, Shiga toxin inh 39, MARV entry inh 6% and Vaccinia mCherry 11%.
`Cc1ccc(CCNC(=O)c2c[nH]c3ccc(S(=O)(=O)Nc4ccc(C)cc4C)cc3c2=O)cc1` gave Lassa entry inh inconclusive, Vaccinia Venus -20% and Vaccinia mCherry -18%.
Screening O=c1[nH]cnc2cc(-c3ccc(Br)cc3)sc12 returned Vaccinia Venus -7%, Cycloheximide cs 22, Shiga toxin inh 66*, MARV entry inh inconclusive and Vaccinia mCherry -12%.
Screening COCC(C)N1CCC(Oc2cccc(C(=O)NCCc3ccccc3)c2)CC1 (stereo not drawn) returned Cycloheximide cs 59* and Shiga toxin inh 107*.

Source: PubChem BioAssay
